One test concerns the target PRKX. As to the kind of experiment: pooled miR-30 sensor sort-seq; sequence = guide strand. The conditions noted are these: shRNA.
For the sequence TAGCTGAAGAGCTCGCCGCCCG, the sensor-assay potency score (higher = more potent) was -0.771.

For the sequence TAATGAGGTCTTTTACATGGAA, the sensor-assay potency score (higher = more potent) is -0.747.

For the sequence TCATGTTTCCTAATCGCCTTGT, the sensor-assay potency score (higher = more potent) was 0.781.

Take TTGGAGTGCAGGTACTCGATGG: the sensor-assay potency score (higher = more potent) is -0.357.

Take TTAATGAGGTCTTTTACATGGA: the sensor-assay potency score (higher = more potent) is -0.298.

Consider TTCCTAATCGCCTTGTTCTGTC, for which the sensor-assay potency score (higher = more potent) is -0.396.

Regarding TTCATGTTTCCTAATCGCCTTG, the sensor-assay potency score (higher = more potent) is -0.603.

As to TCGCCTTGTTCTGTCAACCACG, the sensor-assay potency score (higher = more potent) is -0.962.

For the sequence TTGGCGAACCCAAAGTCCGTGA, the sensor-assay potency score (higher = more potent) was -0.61.

As for TTTCCTAATCGCCTTGTTCTGT, the sensor-assay potency score (higher = more potent) is -0.676.

Consider TTCTCTGGCTTCAAGTCCCTGT, for which the sensor-assay potency score (higher = more potent) was -0.5.

For the sequence ATTGTGTACGTGTTGCTCCTGC, the sensor-assay potency score (higher = more potent) is 0.0637.

For a further test, the target named is PRM2. The description is as above. The conditions noted are these: shRNA.
Turning to TTGCGCCTTCTGCAGGAGCGAT, the sensor-assay potency score (higher = more potent) is -1.7.

Turning to TTGCTCTTGCCCATGCAACTGC, the sensor-assay potency score (higher = more potent) is -0.57.

For TGCCTGTACACCTCGTGCGAGC, the sensor-assay potency score (higher = more potent) is -1.54.

On to TATAGTGAGACTGGCCATGGGT, for which the sensor-assay potency score (higher = more potent) was -0.496.

Regarding TCGAGAGCAGTGTCTGCGCCTA, the sensor-assay potency score (higher = more potent) is -0.978.

As to TTCCTGGTTCTGCAGCCTCTGC, the sensor-assay potency score (higher = more potent) is -1.75.

With TTTTTCTTAATTTCCAGCTGGG, the sensor-assay potency score (higher = more potent) was determined as 0.485.

Turning to TTCTCTTAACTTCCAGCTGGGG, the sensor-assay potency score (higher = more potent) was -0.773.

As for TAGACCTCGACGTGCTCCGGGC, the sensor-assay potency score (higher = more potent) is -1.

Regarding TTGCCCATGCAACTGCTGCCTG, the sensor-assay potency score (higher = more potent) was -0.795.

In the case of TTCGAGAGCAGTGTCTGCGCCT, the sensor-assay potency score (higher = more potent) is -0.241.

For TTTCTCTTAACTTCCAGCTGGG, the sensor-assay potency score (higher = more potent) worked out at 0.205.

The next test concerns the target PROC. The description is as above. The conditions noted are these: shRNA.
For TTTGCGGATCCGCAGCACCTGG, the sensor-assay potency score (higher = more potent) was -1.65.

For the sequence TTGTCGGTGGTGCTCTTGCTGT, the sensor-assay potency score (higher = more potent) is -1.32.

Turning to TTTGGTGTAAACGCCGTAGTTG, the sensor-assay potency score (higher = more potent) was -0.456.

Consider ATGTTGCTCATGACCTCGCTGC, for which the sensor-assay potency score (higher = more potent) was -0.588.

Turning to ATTGAGGAAGCTCACCTCGCGC, the sensor-assay potency score (higher = more potent) was -1.35.

As to TGACTTTGGTGTAAACGCCGTA, the sensor-assay potency score (higher = more potent) was -0.165.

As for AAGTTGAGGACGAAGGTGCGGT, the sensor-assay potency score (higher = more potent) is -0.189.

TCATTGTCGGTGGTGCTCTTGC: the sensor-assay potency score (higher = more potent) is -0.681.

As to TTGCTCATGACCTCGCTGCACT, the sensor-assay potency score (higher = more potent) is -0.963.

TTCTCAGACACCATGTTGCTCA yielded a sensor-assay potency score (higher = more potent) of 0.141.

In the case of TCGCTGCTGGAGAACACTGAGT, the sensor-assay potency score (higher = more potent) was -1.33.

As for TTGGTGTAAACGCCGTAGTTGT, the sensor-assay potency score (higher = more potent) was -1.16.

The target of the next test is PRODH2. The description is as above. The conditions noted are these: shRNA.
AAACGCTGTAGTGTTATTGAAT: the sensor-assay potency score (higher = more potent) was -0.964.

Regarding AAAATTGGAAACGCTGTAGTGT, the sensor-assay potency score (higher = more potent) is -0.189.

As for TTATTGAATACATTTGAAAATA, the sensor-assay potency score (higher = more potent) was -1.75.

The values above are taken from the OligoGym collection.
Note: reference of the scale not given here.
